Whole data set: some 33,000 sequences, median “e-score” near -0.037, cut for the highest 2% near 0.34. For the sample, the highest values were picked, then their nearest neighbours and some sequences at random.

The source of these data is publication PMC6212790, “How bacterial xenogeneic silencer rok distinguishes foreign from self DNA in its resident genome”.

The test addresses T1, GST-Rok (full length) (Bacillus subtilis subsp. subtilis str. …, UniProt O34857 1-191).
T1 sequence: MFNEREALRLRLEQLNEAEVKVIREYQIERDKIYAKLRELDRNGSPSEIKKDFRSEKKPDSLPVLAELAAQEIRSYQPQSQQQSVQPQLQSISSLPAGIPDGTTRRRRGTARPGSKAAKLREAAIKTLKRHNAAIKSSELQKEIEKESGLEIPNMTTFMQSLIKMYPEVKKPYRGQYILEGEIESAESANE
Kind of test: protein binding microarray; Rok is a gene silencer of Bacillus subtilis; high values mean tight binding. The settings on record: protein: recombinant; tags: GST (pTH5325, pDEST15-Magic modified); dsDNA, one strand shown. In short, it runs like this: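 Every oligonucleotide joins a 25-mer constant primer to a 35-mer variable part drawn from a de Bruijn sequence of order 10, so each non-palindromic 8-mer appears at least 32 times and each palindromic 8-mer 16 times. The preference for every 8-mer is reported as a unitless, rank-based enrichment score (E-score). This score spans 0.5 for the most favored 8-mer to −0.5 for the most disfavored.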
As for CAAAAAGA, the binding signal was -0.0731 E-score. For ACTACCAA the value was 0.305 E-score; for CCTATATC, 0.00873 E-score; for CGATGGAA, 0.0214 E-score. For CATAATTC, the binding signal is 0.126 E-score. Take GCGTGAAC: the binding signal was found to be 0.00198 E-score. AGCAAACC: the binding signal was 0.0585 E-score. In the case of CATGCGGC, the binding signal came out at -0.125 E-score. With TACTACCA, the binding signal stood at 0.386 E-score. AGACCGTC: the binding signal was found to be -0.193 E-score.

Turning to AACCATAA, the binding signal stood at 0.0915 E-score.

In the case of CTAAATAA, the binding signal is 0.251 E-score. As to AATACATT, the binding signal is 0.252 E-score.

AATAGGAG: the binding signal was 0.0707 E-score.

As for CGGTAAAA, the binding signal stood at 0.278 E-score. Turning to ACATCTCG, the binding signal was found to be -0.0379 E-score. For CTCTTTAC the value was 0.158 E-score; for AACAACTT, 0.174 E-score; for AGTATTTA, 0.344 E-score. GTAACTAC: the binding signal came to 0.394 E-score. CGAGGCCA: the binding signal was -0.199 E-score. Consider CAAGCGTA, for which the binding signal was determined as -0.175 E-score. Take ATATTATG: the binding signal is 0.111 E-score. ATACATAT: the binding signal is 0.399 E-score. Consider ATTTAGTA, for which the binding signal came to 0.363 E-score. As to CATTCTAC, the binding signal stood at 0.407 E-score.

Take CGCAAGCC: the binding signal is -0.112 E-score. As for AGATATCA, the binding signal is 0.127 E-score. CTGTCCAC: the binding signal stood at -0.116 E-score. Take ATATACTA: the binding signal amounted to 0.409 E-score. For the sequence ACATGTAC, the binding signal is 0.358 E-score. For the sequence ACTAGAGA, the binding signal amounted to -0.0107 E-score. On to GTCCCGGA, for which the binding signal is -0.141 E-score.

Regarding CGTATATC, the binding signal was 0.196 E-score.

For ACCATAGT, the binding signal was 0.207 E-score. With AAGATATA, the binding signal is 0.313 E-score. Take GTGACGGA: the binding signal was -0.136 E-score.

For the sequence GACGTAGC, the binding signal is 0.0184 E-score. TAGCTACA: the binding signal amounted to 0.37 E-score. Turning to AATTCAGA, the binding signal is 0.0748 E-score.

On to CTTAGGTC, for which the binding signal was determined as 0.00712 E-score. In the case of AAAATGTA, the binding signal was found to be 0.287 E-score.

Regarding TAAAACTA, the binding signal was 0.375 E-score.

On to CTAGTTTA, for which the binding signal was 0.383 E-score.

On to AACGGTCT, for which the binding signal was found to be -0.0396 E-score. For ACTTAACC the value was 0.121 E-score; for CTCGCTAA, -0.0951 E-score. Turning to ACCGAGCA, the binding signal was -0.0882 E-score. Turning to ATTAATGG, the binding signal worked out at 0.0209 E-score. Turning to AAATATTG, the binding signal is 0.295 E-score.

ATTTACTC: the binding signal was found to be 0.0747 E-score. As for CTATATTC, the binding signal turned out to be 0.353 E-score. As to GTAATGTA, the binding signal was 0.364 E-score. ACAAATAT: the binding signal came to 0.402 E-score. Turning to GCTGTAGA, the binding signal is 0.0153 E-score. Regarding GTCTACAA, the binding signal was 0.11 E-score. For GCTAGTGA the value was 0.0873 E-score. In the case of CATGGTCA, the binding signal is -0.1 E-score. As for GAAACCGA, the figure is -0.119 E-score; as for CTTACTAA, 0.222 E-score; as for AGAGTGAA, -0.0866 E-score. For GCATATGC, the binding signal worked out at 0.129 E-score. For CATCAGGC the value was -0.154 E-score. As for AATATTGT, the figure is 0.34 E-score. For CCATATCC, the binding signal was -0.0185 E-score. For the sequence ATTCGCAC, the binding signal stood at -0.0552 E-score. AGAATCCT: the binding signal worked out at 0.0705 E-score.

As to AGATACTA, the binding signal was 0.348 E-score. Take AGCTAGTC: the binding signal stood at 0.078 E-score. With AAGGTAGC, the binding signal is 0.133 E-score. Turning to AGGATTTA, the binding signal is 0.0716 E-score. For ATATAGAT, the binding signal came out at 0.416 E-score. Regarding AGAGGTGA, the binding signal is -0.164 E-score.

Take GCTACGTA: the binding signal is 0.298 E-score. For AGCTACAT the value was 0.364 E-score; for CACTTATA, 0.329 E-score; for TATAGTCA, 0.159 E-score. For the sequence CATTTCGA, the binding signal amounted to -0.0105 E-score. For the sequence ACATAGAG, the binding signal was 0.00988 E-score.

As to ATAATTCA, the binding signal is 0.21 E-score. With AGAGTAAT, the binding signal came out at 0.197 E-score. With CAATGGTA, the binding signal came to 0.322 E-score. As for CTTCTATC, the binding signal was 0.265 E-score. Take GATAGATA: the binding signal was found to be 0.368 E-score.

For the sequence GGTCGTAA, the binding signal is 0.0357 E-score. In the case of ATATATCG, the binding signal is 0.381 E-score. As to AGCCCGTG, the binding signal turned out to be -0.00226 E-score. With CCATTTAC, the binding signal is 0.0848 E-score. As for ACATCGGA, the figure is 0.06 E-score; as for GTGGTAAA, 0.192 E-score. For the sequence CTATTCTA, the binding signal worked out at 0.128 E-score. In the case of CAGTGCGG, the binding signal amounted to -0.0903 E-score. In the case of CATAGATA, the binding signal is 0.3 E-score. As for AAATGATA, the figure is 0.37 E-score.

As to ACCATGCT, the binding signal turned out to be -0.182 E-score. TAGAAATA: the binding signal came out at 0.409 E-score. In the case of ATTACTGC, the binding signal was 0.138 E-score.

For AGAAACTA, the binding signal amounted to 0.412 E-score. As for GGAGGAAA, the figure is -0.0576 E-score. Turning to GTACATAC, the binding signal was 0.28 E-score. In the case of ATACAAAC, the binding signal came to 0.354 E-score.

In the case of AGCCTTAG, the binding signal is -0.181 E-score. Turning to ATACAATG, the binding signal is 0.254 E-score. For the sequence AATGTTGT, the binding signal is 0.154 E-score. Take TAACACTA: the binding signal was 0.284 E-score. Consider AAAAACTC, for which the binding signal was determined as 0.0197 E-score.

Take AATTGTGT: the binding signal is 0.149 E-score.

With ATAGTCTG, the binding signal was determined as 0.347 E-score.

As for GCCATTCA, the binding signal came to 0.0688 E-score. With AATAGAGA, the binding signal was 0.239 E-score.

Turning to ACCTTATC, the binding signal turned out to be 0.155 E-score.

CTCAGTTC: the binding signal stood at -0.0174 E-score. As for GATAGTCA, the figure is 0.0302 E-score; as for ATCGAAAT, 0.357 E-score; as for AATTCTAA, 0.252 E-score.

Turning to CTAATTTA, the binding signal is 0.286 E-score. As for CGTAGCTC, the figure is 0.0159 E-score; as for AAATACTG, 0.327 E-score.

As for ATTAGGCC, the binding signal is -0.131 E-score. For CTACCATA, the binding signal came out at 0.328 E-score. For CGTCACAA the value was -0.0647 E-score; for CGAGTTTC, 0.0534 E-score.

Take TAGGTTCA: the binding signal is 0.128 E-score. As to CACTACAG, the binding signal turned out to be -0.0355 E-score. Consider CGTAGAAC, for which the binding signal amounted to 0.0102 E-score. As for AAGCAAGG, the figure is -0.19 E-score; as for ATAATGTG, 0.201 E-score.

As to AACATACT, the binding signal stood at 0.136 E-score.

Turning to GTCCCGCA, the binding signal is -0.196 E-score. On to CACAAACA, for which the binding signal is 0.0611 E-score. Regarding CAGATAGA, the binding signal came to 0.172 E-score.

On to GGACTCTA, for which the binding signal was -0.165 E-score. With CTCTAACC, the binding signal amounted to -0.055 E-score. Turning to AAACAGCT, the binding signal was determined as 0.0473 E-score. For the sequence AGTTATAC, the binding signal is 0.329 E-score. ACTAAAAT: the binding signal was 0.406 E-score. For CGTCTCTA, the binding signal was -0.15 E-score. Regarding AACATTAC, the binding signal stood at 0.214 E-score.

Regarding GTAGTAAA, the binding signal was 0.348 E-score. For ACTGTAGA, the binding signal was determined as 0.373 E-score.

AGGATCAC: the binding signal turned out to be -0.0581 E-score. As for GATTCTAA, the binding signal was determined as 0.134 E-score. As for GGTACAAC, the binding signal was found to be -0.0759 E-score.

With AGTATTAA, the binding signal worked out at 0.29 E-score. AACTATAC: the binding signal came to 0.33 E-score. Regarding ATGGTATA, the binding signal came out at 0.381 E-score. In the case of ATTTTACA, the binding signal is 0.311 E-score. Regarding ATAGTTGA, the binding signal turned out to be 0.228 E-score. Turning to ACTTTTAT, the binding signal is 0.355 E-score. For the sequence TCCCCAAA, the binding signal is -0.169 E-score. As to AAAAAGCT, the binding signal is -0.0996 E-score. As for AACTACTG, the binding signal worked out at 0.436 E-score. AATAGATG: the binding signal came out at 0.261 E-score.

Take ATACGGTG: the binding signal is 0.0458 E-score. For ACAAATTC the value was 0.238 E-score; for AATGTACT, 0.303 E-score.

Regarding GATCAGAA, the binding signal came out at 0.11 E-score.

Regarding AATTGGTC, the binding signal turned out to be 0.0556 E-score.

Consider ACCTAAAA, for which the binding signal was 0.306 E-score. For GTATATAC the value was 0.432 E-score; for CCGGTAGA, 0.229 E-score. As for AGATAATG, the figure is 0.225 E-score; as for AATAATAC, 0.332 E-score.

Regarding CTATTTAC, the binding signal stood at 0.342 E-score. As for GGCTCTAA, the binding signal came out at 0.0778 E-score. On to ATATAGCG, for which the binding signal was 0.349 E-score. In the case of GACTATCA, the binding signal was -0.0777 E-score. With TAATAGTA, the binding signal was 0.401 E-score. Consider ACGCTCCT, for which the binding signal was found to be -0.000812 E-score. As for AACTAGTC, the binding signal worked out at 0.206 E-score. For the sequence ACGCCGAC, the binding signal was -0.196 E-score. Consider ATAGTAAG, for which the binding signal was determined as 0.282 E-score.
